From PubChem BioAssay
This is a sample that favours compounds with a hit; in the whole collection about 5.1% have one here.
Tau fibril ThT = blocks human tau fibril formation measured by thioflavin T; P10636; recombinant tau K18 P301L, heparin-induced fibrillization, ThT fluorescence; Potency, µM (titrated, usually from 57.4 µM), for the others: at the highest dose activity, negative = inhibition, hits mostly inhibitors; 270,000 compounds, 2.1% hits; AID 1460; also: potency is read from the fitted curve at half-maximal effect; nearly all actives have a fitted effect of over 55% in size
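Heparin-induced (20 uM) aggregation of recombinant human K18 P301L tau, 15 uM unlabeled with 0.24 uM labeled, pH 7 acetate buffer, 6 hr at 37 C with compound. Fibrils quantified by 30 uM ThT fluorescence after 1 hr ambient incubation.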
Tau fibril FP = tau fibrillization inhibition (FP); Potency, µM (highest dose often 57.7 µM), without a hit: at the top dose activity, negative = inhibition, hits mostly inhibitors; K18 P301L tau heparin fibrillization, Alexa594 FP, 6 h; P10636; AID 1468; 280,000 compounds, 0.39% hits; also: potency is read from the fitted curve at half-maximal effect; nearly all actives have a fitted effect of over 55% in size
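Recombinant K18 P301L […], labeled with Alexa 594 at 0.24 uM over 15 uM unlabeled; heparin inducer 20 uM final; 37 C, 6 hr; FP endpoint.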
PNC assembly inh = inhibitors of perinucleolar compartment assembly | PC3M PTB-GFP, PNC prevalence imaging, 16 h; hits give low values | activity change (PNC), negative = inhibition, % at 10 µM | 140,000 compounds, 3.1% hits | AID 2417;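 active = readout at or below -70, meaning at least 70% loss of cells showing the perinucleolar compartment, a nuclear body marking cancer cells; inconclusive = readout between -30 and a set limit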;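 also: plate controls were DMSO wells for no effect and camptothecin positive control wells for full effect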
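Compounds are pinned in duplicate onto adhered PC3M cells stably expressing GFP-tagged PTB and incubated 16 h at 37 C. Cells are then fixed, nuclei stained with Hoechst, and PNC-positive cells counted.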
JMJD2E inh = inhibitors of human JMJD2E histone demethylase | JMJD2E catalytic domain, FDH-coupled NADH fluorescence (FDH is formaldehyde dehydrogenase) | Potency, µM (top dose mostly 57.1 µM), for the others: at the top dose activity change, negative = inhibition, actives largely listed as inhibitors | 230,000 compounds, 1.6% hits | B2RXH2 | AID 2147; active = well fitted inhibition curve with a large enough effect, not every such curve was filed as active; inconclusive = small, poorly fitted or top-dose-only effect, or another doubt; inactive = no such curve, though single readings can be large or run the other way;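 also: potency is read from the fitted curve at half-maximal effect; 0% = wells with enzyme and -100% = buffer wells without enzyme; nearly all actives have a fitted effect of over 50% in size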
Target sequence (B2RXH2 1-337 limits assumed): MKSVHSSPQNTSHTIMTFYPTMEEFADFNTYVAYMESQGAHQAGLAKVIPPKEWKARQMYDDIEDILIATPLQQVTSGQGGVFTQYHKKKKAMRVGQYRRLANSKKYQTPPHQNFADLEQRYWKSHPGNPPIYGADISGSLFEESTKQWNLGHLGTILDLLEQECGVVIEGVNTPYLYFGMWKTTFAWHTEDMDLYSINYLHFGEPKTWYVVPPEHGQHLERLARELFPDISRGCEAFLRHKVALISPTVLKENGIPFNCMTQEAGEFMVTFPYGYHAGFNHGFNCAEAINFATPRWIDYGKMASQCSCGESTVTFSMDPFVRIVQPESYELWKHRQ
NPSR antag = neuropeptide S receptor (human) antagonism, cAMP; 220,000 compounds, 1% hits; CHO-NPSR cells, cAMP TR-FRET, antagonist mode; Q6W5P4; Potency, µM (top dose mostly 38.3 µM), for inactives: top-dose activity change, negative = inhibition, usual class: inhibitors; also: potency is read from the fitted curve at half-maximal effect; nearly all actives have a fitted effect of over 50% in size
Target sequence (Q6W5P4 whole entry, looked up): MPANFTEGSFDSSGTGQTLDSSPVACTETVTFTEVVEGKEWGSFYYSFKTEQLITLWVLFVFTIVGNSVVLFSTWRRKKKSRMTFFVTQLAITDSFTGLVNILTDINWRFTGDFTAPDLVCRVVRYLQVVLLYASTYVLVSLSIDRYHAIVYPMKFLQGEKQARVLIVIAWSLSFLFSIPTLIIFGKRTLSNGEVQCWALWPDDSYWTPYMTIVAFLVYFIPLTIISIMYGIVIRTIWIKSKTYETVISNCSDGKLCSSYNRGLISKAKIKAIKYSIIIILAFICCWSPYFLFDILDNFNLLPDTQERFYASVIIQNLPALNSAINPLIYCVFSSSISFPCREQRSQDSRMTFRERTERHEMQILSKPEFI
Tau fluor counter = counter-screen for tau fibril formation inhibitors; Potency, µM (top dose mostly 57.7 µM), for inactives: top-dose activity change, negative = decrease; tau K18 P301L Alexa594 fluorescence, heparin fibrillization; 280,000 compounds, 0.93% hits; also: potency is read from the fitted curve at half-maximal effect; nearly all actives have a fitted effect of over 55% in size
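Human tau K18 P301L (15 uM unlabeled, 0.24 uM Alexa 594-labeled) in 100 mM sodium acetate pH 7 with 20 uM heparin, 6 hr at 37 C. ThT 30 uM added, 1 hr ambient; Alexa 594 FP and total fluorescence read at 555/632 nm.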
* = called active by the depositor; ? = inconclusive; / = no result shown; [ ] = another dose, or the depositor's remark. Unless noted, calls follow the shape of the dose curve; as a rule, active = well fitted curve in the direction sought with a large enough effect; inconclusive = small, poorly fitted or top-dose-only effect, or another doubt; inactive = no such curve, though single readings can be large; an effect the other way counts as inactive or inconclusive. Unless noted, % is scaled to controls: 0 for no effect and ±100 for the full control effect.

SMILES | Tau fibril ThT | Tau fibril FP | PNC assembly inh | JMJD2E inh | NPSR antag | Tau fluor counter
Cc1nn(-c2ccccc2)c(Cl)c1/C=N/NC(=O)C1COc2ccccc2O1 (centres undefined) | ? | 5% | 76 | 6% | -6% | -5%
N#CC1=C2SCN(Cc3ccco3)CN2C(=O)CC1c1c(F)cccc1Cl (centres undefined) | 7.1µM* | ? | 18 | ? | -9%[46.1 µM] | -29%
COc1ccccc1N1CCN(C(=O)CSc2nc(-c3ccc(C(C)C)cc3)no2)CC1 | ? | 12% | / | / | / | -20%
COc1ccc(-c2oc3c(CC=C(C)C)c(O[C@@H]4O[C@H](CO)[C@@H](O)[C@H](O)[C@H]4O)cc(O)c3c(=O)c2O[C@@H]2O[C@@H](C)[C@H](O)[C@@H](O)[C@H]2O)cc1 | -10% | 3% | / | -20% | 6% | -6%
Cc1ccc(-c2nc(N)sc2C)cc1 | -17% | 15% | / | -1% | 5% | -10%
Cc1nc(NC(=S)Nc2ccccc2)sc1C | ? | -2% | / | -9% | 1.3µM* | ?
CCc1cccc(NCc2ccccc2-c2nnc(-c3ccccc3Cl)o2)c1 | -7% | -7% | / | / | / | -21%
COC(=O)c1c(SCC(=O)Nc2ccccc2OC)[nH]c2ccccc2c1=O | 14µM* | 4% | / | / | / | ?
COC(=O)c1c(NC(=O)c2ccco2)sc(C(=O)N(C)C)c1C | -11% | -2% | -100* | ? | -3%[46.1 µM] | -6%
COc1cc(NC(=O)c2ccc(-c3nc(CSc4ccccc4)c(C)o3)cc2)cc(OC)c1 | 2% | ? | / | / | / | ?
O=C(CCC1CCCC1)NCc1cccs1 | -3% | -2% | 68 | 4% | 0%[46.1 µM] | -2%
COc1cccc(CNC(=O)c2cc3oc4ccccc4c3n2C)c1OC | -12% | -13% | -106* | ? | -16%[46.1 µM] | -16%
COc1ccc(N=C2NC(=O)/C(=C\C=C\c3ccco3)S2)cc1 | 8.9µM* | ? | / | ? | -37% | ?
CCOC(=O)c1sc(NC(=S)NC(=O)c2ccccc2)nc1C | -9% | -1% | / | -2% | -51% | -3%
COc1cc2c(cc1OC)C(c1ccc(N(C)C)cc1)CC(=O)N2 (centres undefined) | -2% | 7% | 30 | -9% | -10%[46.1 µM] | -4%
Cc1ccc(C(=O)NCC#N)cc1 | -1% | -1% | / | 3% | 9% | -3%
OCCN1CCN(C(=S)c2ccc(Cl)c(Cl)c2)CC1 | 7.9µM* | ? | -15 | -27% | 11%[46.1 µM] | -22%
O=C(Nc1ccc(Cl)cc1)Nc1nc(-c2ccccc2O)cs1 | 4% | ? | / | 9% | -25% | 3.5µM*[quencher]
Cc1ccc(Cl)cc1NC(=O)Nc1nnc(N(C)Cc2ccccc2)s1 | ? | -2% | / | / | / | ?
COc1cccc2c(SCC(=O)N/N=C/c3ccc(O)cc3O)cc(C)nc12 | ? | -5% | / | 28µM* | 1% | -28%
CCn1nc([N+](=O)[O-])c(C(C#N)c2nc3cc(C(F)(F)F)ccc3s2)c(Cl)c1=O (centres undefined) | 4.5µM* | 20µM* | -7 | 6% | ? | 6.3µM*[quencher]
COC(=O)c1cc(OC)c(OC)cc1NCC(=O)Nc1cccc(C(F)(F)F)c1 | ? | ? | ? | ? | 0% | 18µM*[quencher]
COc1ccc(Cn2c(CNS(=O)(=O)c3ccc4c(c3)CCCC4)nc3cccnc32)cc1 | -8% | 5% | / | / | / | -11%
COc1ccc2c(c1)Cc1sc(NC(=O)c3cccc(Br)c3)nc1-2 | 4µM* | -6% | / | / | / | ?
CC[C@@H](c1ccccc1)n1c(=O)n2n(c1=O)[C@H]1[C@H](O)[C@H]3O[C@@H]3/C(=N/OC[C@@H](O)COCc3ccco3)[C@@H]1CC2 | -20%[11.5 µM] | 1%[11.6 µM] | / | / | / | -20%[11.6 µM]
SMILES | Tau fibril ThT | Tau fibril FP | PNC assembly inh | JMJD2E inh | NPSR antag | Tau fluor counter
N#C/C(=N\Nc1ccc(Cl)cc1)C(=O)c1ccccc1 | 14µM* | 10% | 41 | 1% | 13µM* | ?
CC(=O)c1ccc(NC(=O)C2CC(=O)N(Cc3ccccc3)C2)cc1 (centres undefined) | 8.9µM* | -1% | -20 | -4% | -16%[46.1 µM] | -17%
OCc1cnc(SCc2cccc(F)c2)n1Cc1ccc(F)cc1 | 10% | 0% | / | / | / | 4%
O=C(c1cccc(Cl)c1)n1nc(-c2cccnc2)nc1NCc1ccccc1 | ? | -7% | / | / | / | -28%
Cc1ccc(NC(=O)c2sc3nc(C)nc(N4CCN(c5ccccn5)CC4)c3c2C)c(C)c1 | -12% | -1% | / | ? | 13µM* | -15%
CCc1ccccc1NC(=O)Cc1c(C(=O)O)[nH]c2ccc(Cl)cc12 | ? | 4% | / | / | / | -21%
O=C1C=C(NCCN2CCOCC2)C(=O)c2cnccc21 | ? | -8% | -82* | -5% | -10% | -15%
CCCn1c(=O)c2sccc2n2c(CCCC(=O)Nc3ccc(C)c(F)c3)nnc12 | -8% | -8% | / | / | / | -20%
COCCn1c(SCC(=O)N2CCCc3ccccc32)nc2c(c1=O)SC(C)C2 (centres undefined) | 5% | -1% | -108* | 0% | -20%[46.1 µM] | 6%
CCC12CN3CC(C)(CN(C1)C3c1c(C)n(C)c3ccccc13)C2=O (centres undefined) | 1% | -2% | / | / | / | -2%
Cc1cc(=O)[nH]c(SCC(=O)N2CCCc3ccccc32)n1 | 3% | 2% | -100* | -6% | -1%[46.1 µM] | 6%
CCCc1ccc(/C=C2\C(=O)c3ccccc3C(O)=C2C(=O)OCC)cc1 | 32µM* | ? | ? | 18µM* | ? | ?
CN1/C(=C/C(=O)CSc2ccccc2C(=O)O)C(C)(C)c2ccccc21 | ? | 4% | / | 3% | -53% | ?
Cc1cc(C)c(/C=N/n2c(C)cc(C)c(C#N)c2=O)c(C)c1 | 1% | -3% | 37 | 8% | 11% | 3%
Cc1ccc(S(=O)(=O)Nc2ccc(O)c3ncccc23)cc1 | -14% | 6% | / | 25µM* | -28% | -12%
CCOCCCNC(=O)/C(C#N)=C/c1ccc([N+](=O)[O-])o1 | 14µM* | ? | / | 35% | ? | -28%
NS(=O)(=O)c1ccc(N/C=C\C(=O)c2ccc(F)cc2)cc1 | -2% | 3% | / | ? | -7% | -4%
CCOC(=O)c1c(C)[nH]c(N=Nc2cccc(OC)c2)c1C | 5µM* | 11% | / | -4% | -41% | ?
